Data published in PubChem BioAssay (NCATS).
Results filed as inconclusive are left out. The source made the active and inactive calls. Unless noted, calls follow the shape of the dose curve; as a rule, active = well fitted inhibition curve with a large enough effect; inconclusive = small, poorly fitted or top-dose-only effect; inactive = no such curve, though single readings can be large or run the other way.

Assays:
[1] = High-throughput drug toxicity screening in the BPDCN cell line Gen2.2 (AID 1224824; call rule not given here;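 also: cells exposed to compounds for 48 h before reading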); conditions: Gen2.2 BPDCN cells; at 45.8 µM (top of the series)
Outline: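 CellTiter-Glo luminescence read after 48 h compound exposure at 37 C defines viability; percent activity set with DMSO as 100% and bortezomib (9.2 uM final) as 0%. 500 exponentially growing cells per well, RPMI plus 10% FBS.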

[2] = High-throughput drug toxicity screening in the BPDCN cell line Cal-1 (AID 1224825; call rule not given here); conditions: Cal-1 BPDCN cell viability, qHTS; at 45.8 µM (top of the series)
Outline: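 Viability of the BPDCN line Cal-1 is measured as ATP-based luminescence (CellTiter-Glo) following 48 h incubation with compounds. Percent activity uses DMSO-treated wells as 100% and 9.2 uM bortezomib as 0%.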

[3] = qHTS assay for measurement of the activity of small molecule inhibitors on Zika virus induced Caspase-3 activity in human iPSC derived neural progenitor cells (hNPCs) (AID 1224857); also: nearly all actives have a fitted effect of over 65% in size; also: potency is read from the fitted curve at half-maximal effect
Outline: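 After overnight (16–20 h) culture at 350 cells/well, hNPCs get compound, then ZIKV 2 FFU/cell one hour later. Six hours on, Caspase-Glo 3/7 is added and luminescence measured.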

[4] = qHTS assay for measurement of the activity of small molecule inhibitors on Zika virus induced Caspase-3 activity in human astrocytoma cells (AID 1224859);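 also: plate controls were ZIKV-infected untreated cells for no effect and uninfected cells for full effect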
Outline: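 Inhibition of Zika-induced caspase-3/7 activity: SNB-19 cells, 1 h compound pretreatment, ZIKV 2 FFU/cell for 6 h at 37 C, Caspase-Glo luminescence read-out.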

[5] = qHTS Screen of the MIPE 4.0 Collection Against Ewings Sarcoma (TC71) (AID 1259253); also: nearly all actives have a fitted effect of over 40% in size; also: potency is read from the fitted curve at half-maximal effect
Outline: (§1)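 Measured: ATP luminescence (CellTiter-Glo) 10 min after reagent addition, following 48 h drug treatment. Relative luciferase units converted to percent activity, with no-cell wells as full and DMSO wells as zero inhibition.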

[6] = qHTS Screen of the MIPE 4.0 Collection Against Ewings Sarcoma (EW8) (AID 1259255); also: nearly all actives have a fitted effect of over 35% in size; also: potency is read from the fitted curve at half-maximal effect;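 as to viability: 100% = DMSO-treated cells and 0% = medium-only wells without cells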
Outline: as §1

[7] = qHTS Screen of the MIPE 4.0 Collection Against Ewings Sarcoma (TC32) (AID 1259256); also: nearly all actives have a fitted effect of over 45% in size; also: potency is read from the fitted curve at half-maximal effect
Outline: as §1

[8] = qHTS Screen of the MIPE 4.0 Collection Against Ewings Sarcoma (RDES) (AID 1259252); also: potency is read from the fitted curve at half-maximal effect; nearly all actives have a fitted effect of over 35% in size
Outline: as §1

Row | SMILES | cell viability, % of control (lower = more cytotoxic) [1] | viability (% of control) [2] | Potency [3] | Potency [4] | Potency [5] | Potency [6] | Potency [7] | Potency [8]
1 | CSCC[C@@H](NC(=O)[C@@H](Cc1ccccc1)NC(=O)CNC(=O)CNC(=O)[C@@H](N)Cc1ccc(O)cc1)C(=O)O | 140% | 134% | inactive | inactive | inactive | inactive | inactive | 
2 | C[C@]12Cc3cn[nH]c3C[C@@H]1CC[C@@H]1[C@H]2CC[C@@]2(C)[C@H]1CC[C@]2(C)O | 133% | 111% | inactive | inactive | 2.96 µM (active) | 2.96 µM (active) | 3.32 µM (active) | 
3 | CCOC(=O)Nc1ccc(NCc2ccc(F)cc2)cc1N | 120% | 105% | inactive | inactive | 29.6 µM (active) |  | 20.9 µM (active) | 
4 | CC(C)N[C@@H]1CCn2c(=O)[nH]c3cccc(c32)[C@@H]1O | 22.6% | 7.1% | 16.6 µM (active) | inactive | 8.33 µM (active) | 7.43 µM (active) | 8.33 µM (active) | 
5 | CCC(=O)OC1CCC2C3CCC4=CC(=O)CC[C@@]4(C)C3CC[C@]12C (stereo partly drawn) | 223% | 105% | inactive | inactive | inactive | inactive | inactive | 
6 | CC(O)=C(C#N)C(=O)Nc1cc(Br)ccc1Br | 79.3% | 103% | inactive | inactive | 23.5 µM (active) |  | 20.9 µM (active) | 
7 | Cc1c(C(=O)c2cccc3ccccc23)c2cccc3c2n1[C@H](CN1CCOCC1)CO3 | 17.7% | 40% | inactive | inactive | 26.4 µM (active) | 26.4 µM (active) | 26.4 µM (active) | 
8 | CN1CCN(c2ccc([N+](=O)[O-])c3no[n+]([O-])c23)CC1 | 4.61% | 4.53% | inactive | inactive | 23.5 µM (active) | 23.5 µM (active) | 18.7 µM (active) | 
9 | CCNC(=O)C[C@@H]1N=C(c2ccc(Cl)cc2)c2cc(OC)ccc2-n2c(C)nnc21 | 12.3% | 7.23% | inactive | inactive | 2.96 µM (active) | 7.43 µM (active) | 3.72 µM (active) | 
10 | CC(=O)O[C@@]12CO[C@H]1C[C@H](O)[C@@]1(C)C(=O)[C@H](O)C3=C(C)[C@@H](O)C[C@@](O)([C@@H](OC(=O)c4ccccc4)[C@@H]21)C3(C)C | 42% | 20.6% | inactive |  | 23.5 µM (active) | 2.35 µM (active) |  | 2.35 µM (active)
11 | CC=C(C)C(=O)O[C@H]1C(C)=C2[C@@H]3OC(=O)[C@@](C)(O)[C@@]3(O)[C@@H](OC(=O)CCC)C[C@](C)(OC(C)=O)[C@@H]2[C@@H]1OC(=O)CCCCCCC | 12.1% | 2.54% | inactive | inactive | 0.0526 µM (active) | 0.0935 µM (active) | 0.0418 µM (active) | 
12 | CC(C)[C@H]1C(=O)N[C@H](CO)Cc2c[nH]c3cccc(c23)N1C | 391% | 82.8% | 23.5 µM (active) | inactive | inactive | inactive | 0.166 µM (active) | 
13 | N#C[C@H](O[C@@H]1O[C@H](CO[C@@H]2O[C@H](CO)[C@H](O)[C@H](O)[C@H]2O)[C@H](O)[C@H](O)[C@H]1O)c1ccccc1 | 180% | 52.5% | inactive | inactive | 20.9 µM (active) | 20.9 µM (active) | 26.4 µM (active) | 
14 | C[C@]12CC[C@H]3[C@@H](CCC4=CC(=O)CC[C@@]43C)[C@H]1CC[C@H]2O | 83.2% | 101% | inactive | inactive | inactive | inactive | inactive | 
15 | CC(C)(C)[C@]1(O)C[C@@H]2OC(=O)C[C@@]23C(=O)O[C@@H]2OC(=O)[C@H](O)C213 (stereo partly drawn) | 106% | 124% | inactive | inactive | 20.9 µM (active) | inactive | inactive | 
16 | CC[C@@H]1[C@@H](C)O[C@@](O)([C@@H](C)[C@H](O)[C@H](C)[C@H]2OC(=O)C=CC=C[C@@H](C)[C@@H]([C@@H](C)[C@@H](O)[C@H](C)[C@@]3(O)C[C@H](O[C@H]4C[C@H](O)[C@H](O)[C@H](C)O4)[C@H](CC)[C@@H](C)O3)OC(=O)C=CC=C[C@@H]2C)C[C@H]1O[C@H]1C[C@H](O)[C@H](O)[C@H](C)O1 | 11.5% | 3.46% | inactive | inactive | 0.59 µM (active) | 0.59 µM (active) | 0.662 µM (active) | 
17 | C=C[C@@H]1CN2CCC1C[C@H]2[C@H](O)c1ccnc2ccccc12 (stereo partly drawn) | 14.7% | 47.1% | inactive | inactive | 20.9 µM (active) |  | 18.7 µM (active) | 
18 | CC1=NN=C(c2ccc(N)cc2)c2cc3c(cc2C1)OCO3 | 244% | 12.1% | inactive | inactive | inactive | inactive | inactive | 
19 | C[C@]12COC(=O)C[C@@H]1CC[C@@H]1[C@H]2CC[C@@]2(C)[C@H]1CC[C@]2(C)O | 122% | 111% | inactive | inactive |  | inactive | inactive | 
20 | CCOC(=O)c1c(C(C#N)=CN)c2ccc(Cl)c(Cl)c2n1C | 130% | 94.3% | inactive | inactive | inactive | inactive | inactive | 
21 | COc1cccc2c1[C@]13CCN(CC4CC4)[C@H](C2)[C@]1(OC)CCC(=O)C3 | 99.3% | 111% | inactive | inactive | inactive | inactive | inactive | 
22 | Oc1ccc2c3c1O[C@H]1c4[nH]c5c(c4C[C@@]4(O)[C@@H](C2)N(CC2CC2)CC[C@]314)C[C@@]1(O)[C@H]2Cc3ccc(O)c4c3[C@@]1(CCN2CC1CC1)[C@H]5O4 | 143% | 119% | inactive | inactive | inactive | inactive | inactive | 

Row | SMILES | cell viability, % of control (lower = more cytotoxic) [1] | viability (% of control) [2] | Potency [3] | Potency [4] | Potency [5] | Potency [6] | Potency [7] | Potency [8]
23 | CC(N[C@H]1C[C@H]1c1ccccc1)c1ccc2c(c1)OCCO2 (stereo partly drawn) | 154% | 96.1% | inactive | inactive |  | inactive |  | 
24 | CCCC[N+]1(C)[C@H]2CC(OC(=O)[C@H](CO)c3ccccc3)C[C@H]1[C@H]1O[C@H]12 (stereo partly drawn) | 119% | 120% | inactive | inactive | inactive | inactive | inactive | 
25 | c1ccc2c(CN3CCNCC3)cccc2c1 | 112% | 99% | inactive | inactive | inactive | inactive | inactive | 
26 | O=C(N[C@H]1CN2CCC1CC2)c1ccc(Cl)cc1 | 126% | 106% | inactive | inactive | 18.7 µM (active) |  | 14.8 µM (active) | 
27 | C[C@@H]1O[C@@H](O[C@@H]2C=C3CC[C@@H]4[C@@H](CC[C@]5(C)[C@H](c6ccc(=O)oc6)CC[C@@]45O)[C@@]3(C)CC2)[C@H](O)[C@H](O)[C@H]1O | 16.6% | 3.76% | inactive |  | 0.0187 µM (active) | 0.0166 µM (active) | 0.0235 µM (active) | 0.0418 µM (active)
28 | CC=C(C)C(=O)N[C@@H](c1ccccc1)[C@@H](O)C(=O)O[C@H]1C[C@@]2(O)[C@@H](OC(=O)c3ccccc3)[C@@H]3[C@]4(OC(C)=O)CO[C@@H]4C[C@H](O)[C@@]3(C)C(=O)[C@H](OC(C)=O)C(=C1C)C2(C)C | 47% | 19.1% | inactive | inactive |  | inactive | inactive | 
29 | CC(C)(C)c1cc(C=C(C#N)C#N)cc(Br)c1O | 12.6% | 11% | inactive | inactive |  |  | 26.4 µM (active) | 
30 | C[C@]12CC[C@H]3[C@@H](CCC4=CC(=O)CC[C@@]43C)[C@H]1CC[C@H]2OC(=O)CCC1CCCC1 | 94% | 104% | inactive | inactive | inactive | inactive | inactive | 
31 | c1ccc(CCCN2CCN(CCOC(c3ccccc3)c3ccccc3)CC2)cc1 | 8.38% | 5.14% | inactive | inactive | 16.6 µM (active) |  | 20.9 µM (active) | 
32 | CCN1CCN(C(=O)Cc2ccc(Nc3ncc(F)c(Nc4ccc(C(=O)Nc5ccccc5Cl)cc4)n3)cc2)CC1 | 2.73% | 2.31% | inactive | inactive | 5.9 µM (active) | 2.96 µM (active) | 4.18 µM (active) | 
33 | C1=C2CCCN[C@H]2[C@@H]2C[C@H]1[C@@H]1CCCCN1C2 | 131% | 105% | inactive | inactive | inactive | inactive | inactive | 
34 | S=C(NC1CCCCC1)N1CCC(c2cnc[nH]2)CC1 |  |  | inactive |  |  |  |  | 
35 | Cc1[nH]nc2ccc(-c3cncc(OC[C@@H](N)Cc4c[nH]c5ccccc45)c3)cc12 | 1.9% | 1.66% |  | inactive | 0.372 µM (active) | 2.09 µM (active) | 4.69 µM (active) | 0.209 µM (active)
36 | COC1=C[C@@H]2[C@@H]3Cc4ccc(OC)c(O)c4[C@]2(CCN3C)CC1=O | 69.4% | 12.3% |  | inactive | 3.32 µM (active) |  | 2.96 µM (active) | 
37 | C[C@@]12OC(=O)[C@]1([C@@H](O)[C@@H]1C=CCCC1)NC(=O)[C@H]2CCCl | 5.68% | 3.86% |  | inactive | 0.0296 µM (active) | 0.0264 µM (active) | 0.0418 µM (active) | 
38 | C[C@@H]1[C@H](O)[C@@H](C)C=CC=CCCC=CC=CC=CC=C[C@H](O[C@H]2O[C@@H](C)[C@H](O)[C@@H](N)[C@@H]2O)CC2O[C@](O)(C[C@@H](O)[C@H](O)CC[C@@H](O)C[C@@H](O)C[C@@H](O)CC(=O)O[C@H]1C)C[C@H](O)[C@H]2C(=O)O | 152% | 124% | inactive |  | inactive | inactive | inactive | 
39 | O=C1CCCN1CC#CCN1CCCC1 |  |  | inactive |  |  |  |  | 
40 | CC(=O)OCC1=C(C(=O)O)N2C(=O)[C@@H](N)[C@@H]2SC1 | 68.5% | 15.5% |  |  | inactive | inactive | inactive | 
41 | Clc1ccc(C(c2ccc(Cl)cc2)n2cc[n+](CC(OCc3ccc(Cl)cc3Cl)c3ccc(Cl)cc3Cl)c2)cc1 (stereo not drawn) |  |  | inactive |  |  |  |  | 
42 | O=C1CCC[C@@H]2[C@H]3CCCN4CCC[C@@H](CN12)[C@@H]34 | 219% | 120% | inactive |  | inactive | inactive | inactive | 
43 | C[C@H]([C@H](O)CCC(C)(C)O)[C@H]1CC[C@@]2(O)C3=CC(=O)[C@@H]4C[C@@H](O)[C@@H](O)C[C@]4(C)[C@@H]3CC[C@]12C | 127% | 110% |  | inactive | inactive | inactive | inactive | 
44 | CCN(CC)C(=O)c1ccc(C2=CC3(CCNCC3)Oc3cccc(O)c32)cc1 | 122% | 79% |  | inactive | inactive | inactive |  | 
